# In PubChem BioAssay (Tox21):
# Values without a mark were called inactive. Results filed as inconclusive are left out. Where a call stands in place of a potency, no number is given. Activity calls are given as the source filed them. Unless noted, the call rests on the fitted dose curve; in most records, active means well fitted curve in the direction sought with a large enough effect in the repeat runs; inconclusive means weak or mixed curves; inactive means no such curve, though single readings can be large; an effect the other way counts as inactive or inconclusive.
# How the values were obtained:
# [1] = qHTS assay to identify small molecule antagonists of the estrogen related receptor (ERR) signaling pathway from Tox21 library - cell viability counter screen (AID 1224834); further: nearly all actives have a fitted effect of over 30% in size
# How it was run: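 ERR reporter cells, 2,000 per well, rested 6 h, then exposed to compound in DMSO for 17.5 hours at 37 C. Viability read as fluorescence after 30 min with CellTiter-Fluor.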
# [2] = biological target: Luciferin 4-monooxygenase (Photinus pyralis) (UniProt P08659); experiment: qHTS assay to identify small molecule inhibitors of firefly luciferase (AID 1224835); further: nearly all actives have a fitted effect of over 25% in size; further: potency means the concentration at half of the fitted maximal effect
# How it was run: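 Quantitative HTS format; KM concentrations of both substrates. Purified P. pyralis FLuc activity quantified from luminescence images.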
# [3] = qHTS assay to identify small molecule agonists of the constitutive androstane receptor (CAR) signaling pathway - cell viability counter screen (AID 1224836); further: nearly all actives have a fitted effect of over 45% in size
# How it was run: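 Compound titrations (15 concentrations) went onto HepG2-CYP2B6-hCAR cells 4 h after seeding, alongside PK11195 at a final 0.75 uM; a 23 h, 37 C/5% CO2 incubation preceded CellTiter-Fluor viability measurement.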
# [4] = qHTS assay to identify small molecule antagonists of the constitutive androstane receptor (CAR) signaling pathway - cell viability counter screen (AID 1224837); further: nearly all actives have a fitted effect of over 45% in size
# How it was run: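 HepG2 cells stably carrying hCAR and CYP2B6-2.2kb reporter, stimulated with 50 nM CITCO and compounds at 15 concentrations for 23 h at 37 C. Viability measured by CellTiter-Fluor fluorescence.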
# [5] = biological target: Nuclear receptor subfamily 1 group I member 3 (Homo sapiens) (UniProt Q14994); experiment: qHTS assay to identify small molecule antagonists of the constitutive androstane receptor (CAR) signaling pathway (AID 1224838); further: nearly all actives have a fitted effect of over 40% in size
# How it was run: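 HepG2 cells stably carrying hCAR and a CYP2B6-2.2kb luciferase reporter, seeded 4 hrs before compound (15 concentrations). Stimulated with 50 nM CITCO for 24 hr at 37 C. ONE-Glo luminescence read after 30 min at room temperature.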
# [6] = biological target: Nuclear receptor subfamily 1 group I member 3 (Homo sapiens) (UniProt Q14994); experiment: qHTS assay to identify small molecule agonists of the constitutive androstane receptor (CAR) signaling pathway (AID 1224839); further: nearly all actives have a fitted effect of over 15% in size
# How it was run: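 In this screen, CAR-driven CYP2B6 promoter activity is measured by luminescence in HepG2-CYP2B6-hCAR cells after 24 h with test compounds and 0.75 uM PK11195 (final concentration).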
# [7] = qHTS assay to identify small molecule antagonists of the estrogen related receptor signaling pathway with the pleiotropic PPARgamma coactivator (PGC) from Tox21 10K library - cell viability counter screen (AID 1224840; active means well fitted cell-killing curve with a large enough effect in the repeat runs, not every such curve was filed as active; further: nearly all actives have a fitted effect of over 40% in size)
# How it was run: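 PGC/ERR cells (2,000/well) plated 6 h, then compound-treated for 17.5 h at 37 C. Viability measured by CellTiter-Fluor fluorescence after 30 min at 37 C, multiplexed with the pathway assay.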
# [8] = biological target: Thyrotropin receptor (Homo sapiens) (UniProt P16473); experiment: qHTS assay to identify small molecule agonists of the thyroid stimulating hormone receptor (TSHR) signaling pathway (AID 1224843; calls by dose curve; further: nearly all actives have a fitted effect of over 45% in size)
# How it was run: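 TSHR-expressing HEK293 cells (800 per well) were exposed to compounds for 30 min at room temperature. cAMP was then detected by HTRF competition with cAMP-d2 and anti-cAMP cryptate, read after 1 h at room temperature. Fifteen concentrations, triplicate.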
# [9] = qHTS assay to identify small molecule agonists of the hypoxia (HIF-1) signaling pathway - cell viability counter screen (AID 1224844; calls by dose curve; further: nearly all actives have a fitted effect of over 50% in size)
# How it was run: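 HRE-bla ME-180 cells, 2,000/well in 0.5% dialyzed FBS medium, treated 17 h at 37C with compounds. Viability read in the same wells as the bla reporter, by CellTiter-Glo luminescence after 30 min at room temperature.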
# [10] = qHTS assay to identify small molecule agonists of H2AX (AID 1224845; active means well fitted activation curve with a large enough effect in the signal ratio in the repeat runs, not every such curve was filed as active; the % refers to the signal ratio)
# How it was run: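 Wild-type CHO-K1 cells plated overnight, then exposed 3 hr at 37C to compounds at 15 concentrations (0.76% DMSO). Lysed, then HTRF anti-pH2AX(S139)-cryptate/anti-H2AX-d2 detection after 24 hr at room temperature; emissions 665 and 620 nm.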
# [11] = qHTS assay to identify small molecule agonists of the hypoxia (HIF-1) signaling pathway (AID 1224846; active means well fitted activation curve with a large enough effect in the signal ratio in the repeat runs, not every such curve was filed as active; the % refers to the signal ratio)
# How it was run: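 HRE-bla ME-180 beta-lactamase reporter cells in medium with 0.5% dialyzed FBS, pre-incubated 5 h then exposed to compounds 17 h at 37C, 5% CO2; reporter induction read with CCF4-AM FRET substrate.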
# [12] = qHTS assay to identify small molecule agonists of H2AX - cell viability counter screen (AID 1224847; calls by dose curve; further: top concentration of the series differs between compounds; nearly all actives have a fitted effect of over 30% in size)
# How it was run: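 Read-out: CellTiter-Glo luminescence, 30 min RT. Cells: wild-type CHO-K1, 1000/well, 10% FBS, plated overnight at 37C. Treatment: 15 concentrations, 3 hr, 37C, 0.76% DMSO.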
# [13] = qHTS RealTime-Glo MT Cell Viability Assay in HepG2 cells - 24 hour (AID 1224867); further: nearly all actives have a fitted effect of over 50% in size
# How it was run: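 Viability was tracked continuously by NanoLuc luminescence from prosubstrate reduced by living HepG2 cells, at successive time points over 40 h of compound exposure. Cells with reagent were preincubated 5 h at 37 °C before compound addition.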
# [14] = qHTS RealTime-Glo MT Cell Viability Assay in HEK293 cells - 32 hour (AID 1224868); further: nearly all actives have a fitted effect of over 50% in size; further: potency means the concentration at half of the fitted maximal effect
# How it was run: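 Viability tracked continuously by luminescence as live cells reduce a prosubstrate for NanoLuc; HEK293 cells preincubated 5 h, compound-treated at 37 C, and read at 0, 8, 16, 24, 32 and 40 h.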
# [15] = A CellTox Green Cytotoxicity Assay to monitor cytotoxicity in HEK293 cells - 0 hour (AID 1224869); further: nearly all actives have a fitted effect of over 50% in size; further: potency means the concentration at half of the fitted maximal effect
# How it was run: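 HEK293 cells, 600/well, were preincubated 5 hours and then exposed to compounds at 37 C for up to 40 hours. A cell-impermeant cyanine dye staining dead-cell DNA was read by fluorescence at 0, 8, 16, 24, 32 and 40 h time points.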
# [16] = qHTS assay to identify small molecule antagonists of the estrogen related receptor signaling pathway with the pleiotropic PPARgamma coactivator (PGC) from Tox21 10K library (AID 1224841; call rule not given here)
# How it was run: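 PGC/ERR cell line, 2,000 cells/well, pre-incubated 6 hours at 37 C, then exposed to compounds for 18 hours at 37 C; luciferase read with One-Glo luminescence after 30 min at room temperature.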
# [17] = qHTS assay to identify small molecule agonists of the estrogen related receptor signaling pathway with the pleiotropic PPARgamma coactivator (PGC) from Tox21 10K library (AID 1224842); further: nearly all actives have a fitted effect of over 15% in size
# How it was run: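 PGC/ERR reporter cells (NTP line) were seeded 2,000 per well, rested 6 h at 37 C/5% CO2, then pin-dosed with compounds in DMSO for 18 h at 37 C; luciferase read by One-Glo luminescence after 30 min at room temperature.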
# [18] = qHTS assay to identify small molecule antagonists of the estrogen related receptor (ERR) signaling pathway from Tox21 library (AID 1224848); further: nearly all actives have a fitted effect of over 50% in size
# How it was run: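 Cells: ERR line, 2,000/well; 6 h preincubation 37 C/5% CO2. Cpd in DMSO via pin tool; 18 h, 37 C. ONE-Glo, 30 min RT, luminescence.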
# [19] = qHTS assay to identify small molecule agonists of the estrogen related receptor (ERR) signaling pathway from Tox21 library (AID 1224849; calls by dose curve; further: nearly all actives have a fitted effect of over 15% in size); conditions: ERR reporter cell line, ONE-Glo luciferase, 18 h; at 92.4 µM (top of the series) unless noted
# How it was run: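 ERR reporter cells (NTP line) pre-incubated 6 hours at 37 C, then exposed to compounds for 18 hours at 37 C. ONE-Glo luciferase luminescence was read after 30 minutes at room temperature.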
# Sequence of Luciferin 4-monooxygenase (Photinus pyralis) (P08659 whole entry, looked up): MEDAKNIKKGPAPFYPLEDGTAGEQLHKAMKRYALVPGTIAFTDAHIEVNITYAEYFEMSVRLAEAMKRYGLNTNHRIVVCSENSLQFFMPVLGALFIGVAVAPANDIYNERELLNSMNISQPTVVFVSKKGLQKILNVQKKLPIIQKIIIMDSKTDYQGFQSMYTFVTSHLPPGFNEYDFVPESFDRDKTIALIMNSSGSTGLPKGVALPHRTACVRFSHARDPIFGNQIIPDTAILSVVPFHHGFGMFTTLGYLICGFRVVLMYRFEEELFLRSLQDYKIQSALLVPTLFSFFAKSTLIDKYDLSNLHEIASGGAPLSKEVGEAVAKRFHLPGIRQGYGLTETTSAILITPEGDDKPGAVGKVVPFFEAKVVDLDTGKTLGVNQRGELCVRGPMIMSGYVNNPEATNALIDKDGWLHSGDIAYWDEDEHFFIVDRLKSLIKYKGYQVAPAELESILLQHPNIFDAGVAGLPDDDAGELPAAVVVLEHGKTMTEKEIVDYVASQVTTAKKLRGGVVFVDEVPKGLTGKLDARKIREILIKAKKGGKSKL
# Sequence of Nuclear receptor subfamily 1 group I member 3 (Homo sapiens) (Q14994 whole entry, looked up): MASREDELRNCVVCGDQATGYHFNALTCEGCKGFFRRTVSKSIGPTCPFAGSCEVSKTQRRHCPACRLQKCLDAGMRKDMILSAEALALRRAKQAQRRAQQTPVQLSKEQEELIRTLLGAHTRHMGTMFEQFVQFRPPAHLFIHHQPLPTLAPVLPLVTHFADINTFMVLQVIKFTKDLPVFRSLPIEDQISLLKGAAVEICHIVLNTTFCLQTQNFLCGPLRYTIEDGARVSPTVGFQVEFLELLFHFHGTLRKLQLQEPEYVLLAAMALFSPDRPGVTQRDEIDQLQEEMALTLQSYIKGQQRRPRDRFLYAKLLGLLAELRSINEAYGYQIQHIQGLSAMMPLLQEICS
# Sequence of Thyrotropin receptor (Homo sapiens) (P16473 whole entry, looked up): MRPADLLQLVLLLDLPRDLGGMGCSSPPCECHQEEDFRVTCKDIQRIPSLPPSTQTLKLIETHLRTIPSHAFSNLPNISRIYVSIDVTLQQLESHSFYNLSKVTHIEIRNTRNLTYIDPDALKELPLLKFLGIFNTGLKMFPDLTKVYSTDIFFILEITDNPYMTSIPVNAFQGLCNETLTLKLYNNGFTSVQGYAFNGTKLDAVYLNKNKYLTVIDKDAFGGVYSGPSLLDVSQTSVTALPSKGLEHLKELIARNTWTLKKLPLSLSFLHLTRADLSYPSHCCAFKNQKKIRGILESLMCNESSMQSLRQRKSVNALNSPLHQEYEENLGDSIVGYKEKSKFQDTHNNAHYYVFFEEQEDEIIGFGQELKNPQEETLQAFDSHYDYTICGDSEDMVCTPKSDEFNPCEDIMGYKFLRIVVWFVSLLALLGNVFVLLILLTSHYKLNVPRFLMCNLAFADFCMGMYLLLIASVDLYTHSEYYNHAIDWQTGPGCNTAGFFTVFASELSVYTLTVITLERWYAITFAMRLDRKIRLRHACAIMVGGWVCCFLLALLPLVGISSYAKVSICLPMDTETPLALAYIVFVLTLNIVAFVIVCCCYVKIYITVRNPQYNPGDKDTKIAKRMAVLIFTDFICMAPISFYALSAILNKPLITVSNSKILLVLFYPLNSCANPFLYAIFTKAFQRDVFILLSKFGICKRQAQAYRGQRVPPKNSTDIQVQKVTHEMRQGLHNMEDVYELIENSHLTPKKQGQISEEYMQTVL
SMILES,Potency [1],Potency [2],Potency [3],Potency [4],Potency [5],Potency [6],Potency [7],Potency [8],Potency [9],Potency [10],outcome [11],Potency [12],Potency [13],Potency [14],Potency [15],Potency [16],Potency [17],Potency [18],"activity change, positive = activation [19]"
CC(C)(C(=O)c1cccnc1)c1cccnc1,inactive,inactive,inactive,inactive,inactive,inactive,inactive,inactive,inactive,inactive,inactive,inactive,inactive,inactive,inactive,,,,
CC(=O)Oc1cccc(O)c1,inactive,inactive,inactive,inactive,inactive,inactive,inactive,,inactive,inactive,inactive,inactive,inactive,inactive,inactive,inactive,inactive,inactive,5.58% [at 42.5 µM]
CCCCCCC(O)CCCCCCCCCCC(=O)OC (stereo unspecified),inactive,inactive,inactive,inactive,inactive,inactive,inactive,inactive,inactive,inactive,inactive,inactive,inactive,inactive,inactive,,,,
COC(CC(C)CCCC(C)(C)O)OC (stereo unspecified),inactive,inactive,inactive,inactive,inactive,inactive,inactive,inactive,inactive,inactive,inactive,inactive,inactive,inactive,inactive,,,,
O=C(c1ccccc1)C1CCC1,inactive,inactive,inactive,inactive,inactive,inactive,inactive,inactive,inactive,inactive,inactive,inactive,inactive,inactive,38.9 µM (active),,,,
CCCCCc1ccco1,inactive,inactive,inactive,inactive,inactive,inactive,inactive,inactive,inactive,inactive,inactive,inactive,inactive,inactive,inactive,,,,
CC(C)(C)CCCCCCOC(=O)c1ccccc1C(=O)OCCCCCCC(C)(C)C,inactive,inactive,inactive,inactive,inactive,inactive,inactive,inactive,inactive,inactive,inactive,inactive,inactive,inactive,inactive,,inactive,inactive,
CN1C(CSCC(F)(F)F)Nc2cc(Cl)c(S(N)(=O)=O)cc2S1(=O)=O (stereo unspecified),inactive,inactive,inactive,inactive,inactive,inactive,inactive,,inactive,inactive,inactive,inactive,inactive,19 µM (active),inactive,,inactive,,
CSSc1ccoc1C,inactive,inactive,inactive,inactive,inactive,inactive,inactive,inactive,inactive,inactive,inactive,inactive,inactive,inactive,inactive,,,,
O=S(=O)(O)CO,inactive,inactive,inactive,inactive,inactive,inactive,inactive,inactive,inactive,inactive,inactive,inactive,inactive,inactive,inactive,,,,
Nc1ccc(NC(=O)c2ccc(N)cc2)cc1,inactive,40 µM (active),inactive,inactive,inactive,inactive,inactive,,inactive,,inactive,inactive,inactive,inactive,inactive,inactive,inactive,inactive,
CCCCOCCOC(=O)c1cccnc1,inactive,inactive,inactive,inactive,inactive,inactive,inactive,inactive,inactive,inactive,inactive,inactive,inactive,inactive,inactive,,,,
CS(=O)(=O)c1ccc([C@@H](C[C@H]2CCC(=O)C2)C(=O)Nc2cnccn2)cc1Cl,inactive,inactive,inactive,inactive,inactive,inactive,inactive,inactive,inactive,inactive,inactive,inactive,inactive,inactive,inactive,,,,
CCC(C)(C)C(=O)O,inactive,inactive,inactive,inactive,inactive,inactive,inactive,inactive,inactive,inactive,inactive,inactive,inactive,inactive,inactive,,,,
